Experimental findings from PubChem BioAssay (NCI) are described below.

This is part of a sample that, as a whole, favours compounds with a hit. Of some 83,000 tested, about 20% had one in any assay.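 For each line, cells grew in 96-well plates with the test compound present at a single concentration for 48 hours.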 Unmarked numbers belong to inactive results. Active and inactive are the calls of the source. The calls were made as follows: active = growth percent below 10; inactive = the rest.

Test systems include NCI-H23 lung; NCI-H226 lung; NCI-H322M lung; HOP-62 NSCLC; NCI-H460 lung; HOP-92 NSCLC; NCI-H522 lung; A549/ATCC NSCLC; 786-0 renal; COLO 205 colon; DU-145 prostate; K-562 leukemia; MALME-3M melanoma; MDA-MB-231 breast; RXF 393 renal; SF-268 CNS; SF-295 CNS; SF-539 CNS; UACC-257 melanoma; M14 melanoma.
Common to all, as to test: NCI-60 one-dose screen, 48 h (100 = growth as untreated, 0 = no growth, -100 = all killed)
Holding throughout (settings): 10 µM unless noted

As for `Cc1nc2cccc(NCc3ccc(C(=O)NO)cc3)c2c(=O)n1-c1ccccc1`, the growth in the test on NCI-H23 lung was -16.8% (active); with NCI-H226 lung, 67.2%; in the test with NCI-H322M lung, 66.8%; with HOP-62 NSCLC, 43.9%; in the test with NCI-H460 lung, 29.3%; in the test on HOP-92 NSCLC, 15.3%. The growth was -2.46% (active) in the test on NCI-H522 lung; 34.1% with A549/ATCC NSCLC; 54.5% in the test with 786-0 renal; -37.9% (active) with COLO 205 colon; 26.7% with DU-145 prostate; 18.7% in the test with K-562 leukemia. For the same compound, the growth was 35.3% in the test with MALME-3M melanoma; 48.2% with MDA-MB-231 breast; 28.2% in the test with RXF 393 renal; 54% in the test with SF-268 CNS; 16% with SF-295 CNS; 15.1% with SF-539 CNS. For the same compound, the growth in the test on UACC-257 melanoma was 53.4%; in the test with M14 melanoma it was 32.8%.

As to `Cc1cc(N2CCOCC2)nc(N(CCCNc2ccnc3cc(Cl)ccc23)Cc2ccc3c(c2)OCO3)n1`, the growth in the test on NCI-H23 lung was 13.5%; with NCI-H226 lung, 13.8%; with NCI-H322M lung, 21.4%; in the test on HOP-62 NSCLC, -17.6% (active); with NCI-H460 lung, -11.5% (active); in the test with HOP-92 NSCLC, -25.8% (active). For the same compound, the growth with NCI-H522 lung was -66.4% (active); with A549/ATCC NSCLC it was 2.51% (active); with 786-0 renal it was -79% (active); in the test with COLO 205 colon, -58.5% (active); with DU-145 prostate it was 20.3%; in the test on K-562 leukemia, -43.7% (active). Also, the growth in the test with MALME-3M melanoma is -20.5% (active); in the test on MDA-MB-231 breast, -37.1% (active); in the test on RXF 393 renal, -75.6% (active); in the test with SF-268 CNS, 15%; in the test on SF-295 CNS, -69% (active); with SF-539 CNS it was -75.4% (active). The growth in the test on UACC-257 melanoma is -31.5% (active); in the test on M14 melanoma, -61.1% (active).

For the compound `COc1cc(/C=N/NC(=O)c2ccc3nc(-c4ccc(Cl)cc4)[nH]c3c2)cc(OC)c1OC`, the growth was 53.7% with NCI-H23 lung; 76% in the test on NCI-H226 lung; 87.5% with NCI-H322M lung; 81.7% with HOP-62 NSCLC; 82.8% in the test with NCI-H460 lung; 71.7% in the test on HOP-92 NSCLC. For the same compound, the growth is 78.3% with NCI-H522 lung; 85.8% in the test on A549/ATCC NSCLC; 51.2% with 786-0 renal; 45.7% in the test on COLO 205 colon; 97.4% in the test on DU-145 prostate; 32.7% in the test on K-562 leukemia. The growth in the test with MALME-3M melanoma was 28.4%; in the test on MDA-MB-231 breast, 103%; with RXF 393 renal, 36.3%; in the test with SF-268 CNS, 79.7%; in the test with SF-295 CNS, 44%; with SF-539 CNS it was 43.8%. Further, the figures for the growth in the test with UACC-257 melanoma and with M14 melanoma were 54.3% and 42%, respectively.

Consider `O=C1CCC(C(=O)N/N=C/c2ccc([N+](=O)[O-])cc2)N1` (stereo not given), for which the growth is 98.6% with NCI-H23 lung; 106% in the test with NCI-H226 lung; 102% in the test with NCI-H322M lung; 110% with HOP-62 NSCLC; 101% with NCI-H460 lung; 89.1% with HOP-92 NSCLC. For the same compound, the growth with NCI-H522 lung was 96.1%; in the test on A549/ATCC NSCLC, 102%; with 786-0 renal, 95.5%; in the test on COLO 205 colon, 108%; in the test on DU-145 prostate, 103%; in the test with K-562 leukemia, 103%. For the same compound, the growth in the test with MALME-3M melanoma was 101%; with MDA-MB-231 breast it was 109%; in the test with RXF 393 renal it was 111%; in the test on SF-268 CNS it was 96.7%; with SF-295 CNS, 99.7%; with SF-539 CNS, 93.7%. Besides, the growth in the test with UACC-257 melanoma is 106%; with M14 melanoma it was 104%.

With `O=C(Nc1ncc(Cc2cc(C(F)(F)F)ccc2Cl)s1)C(=S)N1CCOCC1`, the growth in the test on NCI-H23 lung is 89.8%; in the test on NCI-H226 lung, 88.3%; with NCI-H322M lung it was 94.6%; with HOP-62 NSCLC, 93%; in the test on NCI-H460 lung, 100%; with HOP-92 NSCLC, 70.4%. The growth was 74.7% in the test with NCI-H522 lung; 93.8% in the test with A549/ATCC NSCLC; 94.6% in the test on 786-0 renal; 96.4% in the test with COLO 205 colon; 100% with DU-145 prostate; 82.2% with K-562 leukemia. Further, the growth was 92.7% with MALME-3M melanoma; 87.4% with MDA-MB-231 breast; 92.6% with RXF 393 renal; 88.7% in the test on SF-268 CNS; 88.8% with SF-295 CNS; 101% in the test with SF-539 CNS. In addition, the growth with UACC-257 melanoma is 95%; in the test with M14 melanoma, 86.7%.

Take `O=C1c2c(c3c4cccnc4[nH]c3c3ccc4ccccc4c23)C(=O)N1O`: the growth with NCI-H23 lung was 35.5%; in the test on NCI-H226 lung it was 72.3%; in the test with NCI-H322M lung, 77.8%; in the test on HOP-62 NSCLC, 55.8%; in the test with NCI-H460 lung, 32.4%; in the test on HOP-92 NSCLC, 81.7%. The growth in the test with NCI-H522 lung is 19.9%; in the test on A549/ATCC NSCLC, 83.6%; in the test with 786-0 renal it was 68.5%; in the test with COLO 205 colon, 57.6%; with DU-145 prostate, 54.8%; in the test with K-562 leukemia, 29.7%. Further, the growth in the test with MALME-3M melanoma is 63.1%; in the test with MDA-MB-231 breast, 85.9%; in the test on RXF 393 renal, 47.9%; in the test on SF-268 CNS, 37.6%; in the test with SF-295 CNS, 91.8%; with SF-539 CNS it was 39.6%. The growth was 76.4% in the test on UACC-257 melanoma and 49% with M14 melanoma.

For the compound `O=c1n(C2OC(CO)C(O)C2O)ccc2nccn12` (stereo not given), the growth in the test on NCI-H23 lung was 113%; in the test with NCI-H226 lung, 110%; with NCI-H322M lung, 114%; in the test with HOP-62 NSCLC it was 127%; in the test with NCI-H460 lung, 99.9%; with HOP-92 NSCLC, 105%. The growth in the test with NCI-H522 lung was 116%; with A549/ATCC NSCLC, 96%; with 786-0 renal it was 103%; in the test with COLO 205 colon, 126%; with DU-145 prostate, 107%; in the test on K-562 leukemia, 102%. Also, the growth is 112% in the test on MALME-3M melanoma; 117% in the test on MDA-MB-231 breast; 162% with RXF 393 renal; 107% with SF-268 CNS; 108% with SF-295 CNS; 112% with SF-539 CNS. The growth was 100% in the test with UACC-257 melanoma and 105% in the test with M14 melanoma.
